# Compound activity as filed in PubChem BioAssay.
# USP28 inh = inhibitors of human USP28 deubiquitinase. Ubiquitin carboxyl-terminal hydrolase 28 (Homo sapiens), Q96RU2. purified USP28, Ub-rhodamine cleavage fluorescence, 30 min. inhibition, % at 25 µM. 3% of 47,000 active
# USP30 block = inhibitors of human USP30 deubiquitinase | inhibition, % at 25 µM | 5.3% of 47,000 active | Ubiquitin carboxyl-terminal hydrolase 30 (Homo sapiens), Q70CQ3 | purified USP30, Ub-rhodamine cleavage fluorescence
# Target sequence (Q70CQ3 whole entry, looked up): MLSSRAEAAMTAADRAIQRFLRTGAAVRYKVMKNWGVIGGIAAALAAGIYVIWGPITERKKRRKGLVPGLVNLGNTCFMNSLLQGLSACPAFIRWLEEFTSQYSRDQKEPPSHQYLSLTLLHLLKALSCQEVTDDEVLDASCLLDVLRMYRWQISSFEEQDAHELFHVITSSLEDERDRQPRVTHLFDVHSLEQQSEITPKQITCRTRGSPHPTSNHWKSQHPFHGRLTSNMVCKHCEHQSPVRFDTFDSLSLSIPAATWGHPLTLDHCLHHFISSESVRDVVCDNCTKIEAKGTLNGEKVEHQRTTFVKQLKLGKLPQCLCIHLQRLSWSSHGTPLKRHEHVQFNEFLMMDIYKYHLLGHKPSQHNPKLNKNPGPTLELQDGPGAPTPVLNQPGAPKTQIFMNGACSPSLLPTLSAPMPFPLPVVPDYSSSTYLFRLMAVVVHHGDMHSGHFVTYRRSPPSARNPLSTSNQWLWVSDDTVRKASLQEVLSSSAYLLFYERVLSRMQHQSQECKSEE
# USP17 inh = inhibitors of human USP17 deubiquitinase; purified USP17, Ub-rhodamine cleavage fluorescence, 3 h; Ubiquitin carboxyl-terminal hydrolase 17-like protein 5 (Homo sapiens), A8MUK1; 6.5% of 47,000 active; inhibition, % at 50 µM; AID 1645855, 2021
# OTUD3 block = inhibitors of human OTUD3 deubiquitinase; inhibition, % at 25 µM; 0.7% of 47,000 active; purified OTUD3, Ub-rhodamine fluorescence, 2 h; OTU domain-containing protein 3 (Homo sapiens), Q5T2D3
# Hits are given with their value; n = inactive; x = no result given. Compounds with a hit are over-represented: about 12% of the library has one in this group of screens. No stated cut-off is given here; in the data, active means inhibition above about 30%; inactive means the rest.
SMILES,USP28 inh,USP30 block,USP17 inh,OTUD3 block
Cc1ccc(CSc2nc3nc4c(cn3n2)C(=O)CCC4)cc1,x,x,n,n
CO/C=C/C(=O)c1cc2cnc3c(=N)cc(NC(C)=O)c([nH]1)c23,43,n,54,n
Cc1noc(C)c1CC(=O)N1C[C@@H](c2ccccc2)[C@@H]2NC(=O)CCCC[C@H]21,n,n,n,n
CCc1ccc(-c2cn3ccn(-c4ccccc4OC)c(=O)c3n2)cc1,n,n,n,n
CC(=O)N1CCCc2cc(S(=O)(=O)NCc3ccc4c(c3)OCO4)ccc21,n,n,n,n
COc1ccc(CC(=O)Nc2nc(-c3ccco3)c(-c3ccco3)s2)cc1,32.2,n,65.4,62.0
CCOC(=O)c1c(-c2ccc(C)o2)csc1NC(=O)COC(=O)c1cc(=O)[nH]c2ccccc12,x,x,37.4,n
COc1ccc2[nH]c3c(N4CCN(c5ccccc5F)CC4)ncnc3c2c1,n,n,41.4,n
CCc1nc(SCC(=O)N2CCCc3ccccc32)c2oc3ccccc3c2n1,n,n,40,n
O=C(O)c1cc(NC/C=C/c2ccccc2)ccc1N1CCOCC1,n,n,n,n
COc1ccccc1/C=C/C(=O)NC(Cc1ccccc1)c1nc2ccccc2[nH]1 (centres undefined),n,n,45.5,n
Cc1c(C(=O)NCc2cccc(F)c2)sc2ncnc(N3CCCC3)c12,n,n,n,n
COc1ccc(NC(=O)CSc2nc3ccccc3c3nc(C)nn23)cc1OC,n,32,37,n
O=C(c1ccc2nc(C(F)(F)F)[nH]c2c1)N1CCN(c2ccccn2)CC1,n,n,n,n
CC(=O)c1ccc(OCc2csc(-c3ccc(F)cc3)n2)cc1,30,37,43,n
O=C(Cn1cc(SCc2ccccc2Cl)c2ccccc21)N1CCCC1,n,n,32.0,n
CCOCCn1ccc2c(OCC(=O)Nc3ccc4c(c3)OCCO4)cccc2c1=O,44,84,66,n
O=C(NC1CCC1)c1c2c(-c3ccncc3)ncnc2n2ccccc12,x,x,67.8,n
CCCCOc1ccc(-c2cc3n(c(=N)c2C#N)CCc2cc4c(cc2-3)OCCCO4)cc1OC,n,n,n,n
CCCCCC1CC2=C(C(=O)OC2=O)C(O)C(O)(CCCC)CC2=C1C(=O)OC2=O (centres undefined),n,n,n,n
Cc1ccc(-c2ccc(N3CCOCC3)nn2)cc1S(=O)(=O)N1CCOCC1,n,n,x,n
Nc1ncnc2sc(Nc3ccc([N+](=O)[O-])cc3)nc12,33,39,34,n
O=C(Cc1ccccc1)NCCc1ccccc1,n,n,n,n
COc1ccc(C2OCC3(CO)C(C)C=C(C)C2C3C)cc1 (centres undefined),n,n,x,n
CCS(=O)(=O)c1ccccc1C(=O)Nc1ccc2sc(C)nc2c1,55,n,n,n
SMILES,USP28 inh,USP30 block,USP17 inh,OTUD3 block
CC(C)N1CC[C@@H]2[C@H]1C(=O)NC[C@H](CCC(=O)N1CCN(c3ccccc3)CC1)N2C,n,n,n,n
CN(C)c1cc(-n2cnc(C(=O)NCc3cccc(Cl)c3)c2)ncn1,n,n,41.7,n
COCCn1cnc2c(-c3ccccc3)cn(CC(=O)Nc3ccc4c(c3)OCO4)c2c1=O,n,n,40,n
CC1CS(=O)(=O)N(c2ccc(C(=O)NCc3ccc(F)cc3)cc2)C1=O (centres undefined),n,n,n,n
COc1ccc(NC(C)C(=O)N2CC(=O)Nc3ccccc32)cc1 (centres undefined),n,n,n,n
CN(C(=O)C1(c2ccc(Cl)cc2)CC1)c1nc2c(s1)CCc1occc1-2,n,n,n,n
Cc1ccc(NC(=O)CCc2ccc3nc[nH]c3c2)c(C)c1,n,n,n,n
Cc1ccc(S(=O)(=O)Nc2ccc(NC(=O)CC3OC(=O)c4ccccc43)cc2)cc1[N+](=O)[O-] (centres undefined),n,n,n,n
CN(c1ccccc1)c1ccc2ccc(C(=O)NCCN3CCOCC3)cn12,n,n,n,n
CCn1c(Cn2cccn2)nc2cc(NC(=O)c3ccc(F)cc3)ccc21,53,n,n,n
Cc1c(N2CCN(S(=O)(=O)c3ccc(F)c(F)c3)CC2)c(=O)n(C)c(=O)n1C,n,37,44,n
CCn1c(=O)n(CC(=O)c2ccc(Cl)cc2)c2c(C(N)=O)nc(-c3ccco3)nc21,n,n,36.0,n
COc1ccc(CC(=O)N2CC(=O)Nc3ccc(Br)cc3C2c2ccccc2)cc1 (centres undefined),n,38,n,n
Cc1cc(=O)[nH]c2cc(-c3ccccc3)nn12,n,38.5,n,n
CNC(=O)c1cc2nc(N(C)C)n(-c3ccccc3)c2s1,n,n,54,n
O=C(Nc1ccc2c(c1)OCO2)C1[C@@H]2C(=O)N(c3ccccc3)C(=O)[C@@H]2[C@H]2c3ccccc3C=CN12 (some centres undefined),n,n,n,n
C(=C\c1ccccc1)/CSc1nnc(-c2ccco2)o1,32,n,n,n
Cc1cc(C)cc(-n2ccn3cc(-c4cccc(Cl)c4)nc3c2=O)c1,n,n,45,n
Cc1ccc(Cl)c(-n2nnc(C(=O)Nc3ccccc3C#N)c2C)c1,n,30.2,56.1,n
COc1ccc2nc(SCC(=O)Nc3ccc(NC(C)=O)cc3)n(S(=O)(=O)c3ccc(Cl)cc3)c2c1,n,n,n,n
CCOC(=O)c1csc(NC(=O)c2ccccc2Br)n1,41,n,n,n
Cn1c(=O)c(C(=O)Nc2ccc(Br)cc2F)nc2ccccc21,n,n,46,n
COc1cccc(NC(=O)Cn2c(-n3nc(C)cc3C)nc3c(c2=O)CCC3)c1,n,n,n,n
COc1ccc(NC(=O)CSc2nc(N)c3c4c(sc3n2)COC(C)(C)C4)cc1,n,n,50,n
COc1cccc(/C=C/C(=O)Nc2ccc(N3CCOCC3)cc2)c1OC,60,n,30,n
SMILES,USP28 inh,USP30 block,USP17 inh,OTUD3 block
O=[N+]([O-])c1ccc(C(c2ccc[nH]2)c2ccc[nH]2)cc1,n,n,37,n
CCOc1ccc(NC(=O)COc2ccc(F)cc2)c2cccnc12,n,n,n,n
COc1ccc(S(=O)(=O)n2c(SCC(=O)Nc3ccc(Oc4ccccc4)cc3)nc3ccccc32)cc1,45,n,n,n
O=C(N1CCC(Nc2nc3c(c(=O)[nH]2)CCC3)CC1)C1(c2ccccc2)CC1,n,n,n,n
COc1cc(-c2cc(C(=O)Nc3cc(C)[nH]n3)c3ccccc3n2)cc(OC)c1OC,n,51,39,n
CC(C)=CCc1cc(OC2OC(CO)C(O)C(O)C2O)ccc1O (centres undefined),n,n,n,n
O=C(Cn1nc2c3c4c(sc3ncn2c1=O)CCCCC4)Nc1ccc(Cl)cc1F,n,n,70,n
O=S(=O)(c1cccc(-c2nnc(-c3ccc(F)cc3)o2)c1)N1CCCC1,n,n,n,n
O=C(Nc1ccc2[nH]ccc2c1)C1CCN(S(=O)(=O)c2ccccc2)CC1,n,45,n,n
COc1ccc(C(=O)Cn2nc(C)c([N+](=O)[O-])c2C)cc1OC,n,n,n,n
CNC(=O)c1ncn2c1CN(CCC(C)C)S(=O)(=O)c1ccccc1-2,x,x,n,n
